# Measured values as given in PubChem BioAssay.
# For some assays here: Results with a measured potency or affinity are listed apart. Some of the results follow. Calls of active or inactive are those of the source.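 How the source made its calls, unless noted: active means compound raising the membrane signal above positive-control mean plus 3 SD in both repeats, and a primary screen hit; inactive means the rest.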
# Columns and labels:
# [1] = test system: TRPC4 beta (transient receptor potential cation channel C4), mouse; assay: activators of mouse TRPC4 channel, confirmation, cell-based, Fluo4 calcium, HEK293 TRPC4beta/mu-opioid, duplicates, 10 µM (AID 2426;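 active means fluorescence ratio normalized to control raised more than 50% in primary screen plus both repeat runs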;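 further: percent rise of integrated ratio over buffer wells lacking compound which define 0%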); conditions: Fluo4 calcium fluorescence, at 10 µM; stronger effect = higher value
# [2] = test system: transient receptor potential cation channel C4 beta (TRPC4), mouse; assay: activators of mouse TRPC4 channel, confirmation, cell-based, second round, Fluo4, HEK293 TRPC4beta/mu-opioid, 1 µM (AID 2461;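 active means primary screen active and over 50% activation in each of two duplicate runs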;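 on activation: 0% = wells without test compound as baseline of integrated fluorescence ratio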); conditions: Fluo4 calcium fluorescence, at 1 µM; stronger effect = higher value
# [3] = test system: TRPC4 (transient receptor potential cation channel C4 beta), mouse; assay: positive allosteric modulators of mouse TRPC4, confirmation, cell-based, second round, Fluo-4, HEK293 TRPC4beta/mu-opioid, 1 µM (AID 2554;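 active means primary screen hit whose fluorescence ratio, in both repeats, exceeds the weak agonist control mean by 3 SD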); conditions: DAMGO EC20, Fluo-4 calcium flux, at 1 µM; stronger effect = higher value
# [4] = test system: TRPC4 beta (transient receptor potential cation channel C4), mouse; assay: positive allosteric modulators of mouse TRPC4, confirmation, cell-based, Fluo-4, HEK293 TRPC4beta/mu-opioid (AID 2555;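 active means primary screen hit whose calcium fluorescence ratio, in both repeats, exceeds the weak agonist control mean by 3 SD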); conditions: DAMGO EC20, Fluo-4 calcium flux, at 10 µM; stronger effect = higher value
# [5] = biological target: Short transient receptor potential channel 4 (Mus musculus) (UniProt Q9QUQ5); assay: inhibitors of mouse TRPC4 channel, confirmation, cell-based, Fluo4, HEK293 TRPC4beta/mu-opioid (AID 2636;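 active means calcium signal cut by more than 3 SD below the full-agonist control yet still positive, in both repeats and the earlier primary screen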); conditions: DAMGO, Fluo4 calcium flux, at 10 µM; stronger effect = higher value
# Chain of Short transient receptor potential channel 4 (Mus musculus) (Q9QUQ5 whole entry, looked up): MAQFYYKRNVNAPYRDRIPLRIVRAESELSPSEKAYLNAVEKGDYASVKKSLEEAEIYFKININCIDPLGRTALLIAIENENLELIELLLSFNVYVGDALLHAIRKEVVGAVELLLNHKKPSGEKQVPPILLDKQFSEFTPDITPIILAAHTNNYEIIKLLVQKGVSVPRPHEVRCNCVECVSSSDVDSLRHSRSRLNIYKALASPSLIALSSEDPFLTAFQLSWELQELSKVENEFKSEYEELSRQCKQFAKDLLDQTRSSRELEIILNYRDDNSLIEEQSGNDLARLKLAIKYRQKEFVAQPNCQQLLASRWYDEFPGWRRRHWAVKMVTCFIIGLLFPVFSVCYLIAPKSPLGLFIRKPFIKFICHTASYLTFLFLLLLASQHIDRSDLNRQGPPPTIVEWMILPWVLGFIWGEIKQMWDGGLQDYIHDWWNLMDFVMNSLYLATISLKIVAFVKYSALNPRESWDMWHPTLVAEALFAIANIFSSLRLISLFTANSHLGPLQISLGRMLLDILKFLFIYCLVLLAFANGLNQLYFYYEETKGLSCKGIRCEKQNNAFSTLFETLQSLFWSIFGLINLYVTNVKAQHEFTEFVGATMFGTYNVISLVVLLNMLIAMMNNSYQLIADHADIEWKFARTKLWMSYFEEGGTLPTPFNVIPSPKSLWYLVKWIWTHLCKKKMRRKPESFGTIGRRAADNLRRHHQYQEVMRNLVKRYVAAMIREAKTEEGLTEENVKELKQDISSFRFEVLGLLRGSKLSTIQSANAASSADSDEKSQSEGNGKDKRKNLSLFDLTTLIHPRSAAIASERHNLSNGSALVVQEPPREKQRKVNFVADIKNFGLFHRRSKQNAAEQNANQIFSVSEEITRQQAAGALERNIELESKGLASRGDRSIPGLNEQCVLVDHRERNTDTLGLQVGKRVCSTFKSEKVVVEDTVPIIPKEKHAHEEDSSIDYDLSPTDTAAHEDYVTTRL
# [6] = biological target: Short transient receptor potential channel 4 (Mus musculus) (UniProt Q9QUQ5); assay: inhibitors of mouse TRPC4 channel, confirmation, cell-based, second round, Fluo4, HEK293 TRPC4beta/mu-opioid, 1 µM (AID 2637;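 active means calcium signal ratio cut to more than 3 SD under the fully stimulated control mean yet still positive, in both repeats and the primary screen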); conditions: Fluo4 calcium flux, DAMGO, at 1 µM; stronger effect = higher value
# [7] = biological target: Short transient receptor potential channel 4 (Mus musculus) (UniProt Q9QUQ5); assay: TRPC4 positive allosteric modulators, dose response, cell-based, HEK293 TRPC4/mu-opioid, Fluo-4 calcium, EC20 DAMGO (AID 434941;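 active means earlier screen potentiator hit that boosts the TRPC4 ion channel at some dose, with a dose response; inactive means no potentiation, no dose response, or not a prior hit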;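 further: calcium entry triggered by an EC20 dose of DAMGO at the co-expressed mu-opioid receptor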)
# [8] = biological target: Short transient receptor potential channel 4 (Mus musculus) (UniProt Q9QUQ5); assay: mouse TRPC4 channel inhibitors, dose response, cell-based, HEK293 TRPC4/mu-opioid, Fluo-4 calcium (AID 434942;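 active means primary screen inhibitor hit that blocks the TRPC4 channel at some tested dose, yielding a dose curve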)
# [9] = biological target: Short transient receptor potential channel 6 (Mus musculus) (UniProt Q61143); assay: inhibition of mouse TRPC6 channel, confirmation, selectivity assay for TRPC4 inhibitor project, cell-based, HEK293, membrane potential dye, duplicate (AID 434948;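 active means active in primary screen and both duplicates, each dropping signal beyond three positive-control SD with fluorescence still positive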); conditions: HEK293 TRPC6, membrane potential dye fluorescence, at 10 µM; inhibition: stronger effect = higher value, stimulated with maximal-effect acetylcholine unless noted; outcome: stimulated with maximal-effect acetylcholine unless noted
# Chain of Short transient receptor potential channel 6 (Mus musculus) (Q61143 whole entry, looked up): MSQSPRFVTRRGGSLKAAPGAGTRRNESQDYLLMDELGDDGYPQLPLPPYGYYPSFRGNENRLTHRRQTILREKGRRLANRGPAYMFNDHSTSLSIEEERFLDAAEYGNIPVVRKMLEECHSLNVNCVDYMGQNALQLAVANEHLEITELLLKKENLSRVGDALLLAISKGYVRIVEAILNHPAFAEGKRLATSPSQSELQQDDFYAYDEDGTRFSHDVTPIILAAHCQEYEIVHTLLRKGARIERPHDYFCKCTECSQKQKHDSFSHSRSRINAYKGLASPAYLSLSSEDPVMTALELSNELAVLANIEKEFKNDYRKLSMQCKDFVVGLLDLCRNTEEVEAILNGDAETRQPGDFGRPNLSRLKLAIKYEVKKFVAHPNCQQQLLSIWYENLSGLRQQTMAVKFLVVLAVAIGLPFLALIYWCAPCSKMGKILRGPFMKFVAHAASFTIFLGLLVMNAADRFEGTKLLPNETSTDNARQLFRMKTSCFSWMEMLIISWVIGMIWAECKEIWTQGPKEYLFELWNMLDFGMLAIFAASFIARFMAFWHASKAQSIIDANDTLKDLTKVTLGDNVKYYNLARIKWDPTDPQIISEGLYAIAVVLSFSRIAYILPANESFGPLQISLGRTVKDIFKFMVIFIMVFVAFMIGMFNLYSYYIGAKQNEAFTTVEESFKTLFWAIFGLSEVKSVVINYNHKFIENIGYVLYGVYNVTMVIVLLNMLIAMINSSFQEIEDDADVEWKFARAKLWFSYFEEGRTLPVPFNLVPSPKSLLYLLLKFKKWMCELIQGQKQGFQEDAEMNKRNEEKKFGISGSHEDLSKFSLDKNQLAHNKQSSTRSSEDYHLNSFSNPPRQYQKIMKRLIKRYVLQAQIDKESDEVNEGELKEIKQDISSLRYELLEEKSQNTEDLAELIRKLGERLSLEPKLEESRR
# [10] = biological target: Short transient receptor potential channel 6 (Mus musculus) (UniProt Q61143); assay: activation of mouse TRPC6 channel, confirmation, selectivity assay for TRPC4 activator project, cell-based, HEK293, membrane potential dye, duplicate (AID 434950;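 active means membrane potential signal rise above negative control mean plus 3 SD in both duplicates, also active in the earlier TRPC4 screen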;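 on activation: 0% = buffer only wells and 100% = acetylcholine maximal-effect wells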); conditions: HEK293 TRPC6, membrane potential fluorescence, at 10 µM; stronger effect = higher value
# [11] = biological target: Short transient receptor potential channel 6 (Mus musculus) (UniProt Q61143); assay: TRPC6 potentiation by TRPC4 potentiator hits, confirmation, selectivity assay for TRPC4 potentiator project, HEK293 cells, membrane potential dye, duplicate (AID 434952); conditions: HEK293 TRPC6, membrane potential dye fluorescence, at 10 µM; maximal acetylcholine added after compound unless noted
# [12] = biological target: Short transient receptor potential channel 4 (Mus musculus) (UniProt Q9QUQ5); assay: calcium flux activators in TRPC4/5HT1a cells, counter-screen for TRPC4 activator project, cell-based, second counter screen, HEK293 TRPC4/5HT1a, Fluo-4 (AID 434977;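 active means calcium signal rise above buffer-control mean plus 5 SD in both duplicates, and also a hit in the primary screen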;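 on activation: plate controls were assay buffer for no effect and maximal serotonin response for full effect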); conditions: Fluo-4 calcium flux, at 10 µM; stronger effect = higher value
# [13] = calcium flux inhibitors in TRPC4/5HT1a cells, confirmation, counter-screen for TRPC4 inhibitor project, cell-based, second counter screen, HEK293 TRPC4/5HT1a, Fluo-4 (AID 434978;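 active means primary screen active whose calcium signal fell more than 3 SD beyond the full-serotonin control mean in both duplicate plates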;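 further: serotonin given first at submaximal then at maximal dose after compound preincubation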); conditions: Fluo-4 calcium flux, at 10 µM; inhibition: stronger effect = higher value, serotonin added to trigger calcium flux unless noted; outcome: serotonin added to trigger calcium flux unless noted
# [14] = test system: TRPC4 (mouse), co-expressed with 5HT1a in HEK293; assay: calcium flux potentiators in TRPC4/5HT1a cells, confirmation, counter-screen for TRPC4 potentiator project, cell-based, second counter screen, HEK293 TRPC4/5HT1a, Fluo-4 (AID 434979;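 active means signal rise over 3 SD above mean of control wells given weak agonist, in both repeats and first screen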); conditions: Fluo-4 calcium flux, at 10 µM; outcome: serotonin added at its EC20 dose unless noted; potentiation: stronger effect = higher value, serotonin added at its EC20 dose unless noted
# [15] = calcium flux activation in mu-opioid HEK293 cells, confirmation, counter-screen for TRPC4 activator project, cell-based, HEK293 mu-opioid receptor line (AID 449723;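 active means hit in primary screen, with calcium signal over 5 SD above buffer well mean in both duplicates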;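 further: counter screen cells carry the mu-opioid receptor alone and lack TRPC4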); conditions: Fluo-4 calcium fluorescence, at 10 µM; stronger effect = higher value
# [16] = calcium flux enhancement in mu-opioid HEK293 cells, confirmation, counter-screen for TRPC4 allosteric potentiator project, cell-based, HEK293 mu-opioid receptor line (AID 449724;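 active means calcium signal rise more than 3 SD above the low-dose agonist control mean, in both duplicate plates and the primary screen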); conditions: Fluo-4 calcium flux, at 10 µM; compound added before EC20 DAMGO stimulus unless noted
# [17] = biological target: Short transient receptor potential channel 6 (Mus musculus) (UniProt Q61143); assay: mouse TRPC6 channel inhibitors, confirmation, HEK293 cells, membrane potential dye, duplicate (AID 488960;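 active means fluorescence ratio falls more than 5 SD below the full-stimulation control mean, in both duplicate runs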;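 further: integrated fluorescence ratio of peak minus minimum over baseline after agonist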); conditions: ACh-evoked depolarization, at 10 µM; stronger effect = higher value
compound,measurement,setting,value
COC(=O)C1=CCCN(C)C1,activation,[1],96% (active)
same,outcome,[2],inactive
same,outcome,[3],inactive
same,outcome,[4],inactive
same,outcome,[5],inactive
same,outcome,[6],inactive
same,outcome,[7],inactive
same,outcome,[8],inactive
same,outcome,[9],inactive
same,activation,[10],70% (active)
same,outcome,[11],inactive
same,activation,[12],43.8% (active)
same,outcome,[13],inactive
same,outcome,[14],inactive
same,activation,[15],19.7% (active)
same,outcome,[16],inactive
Cc1cc(-c2ccccc2)cc(C)[n+]1Cc1ccccc1,activation,[1],142% (active)
same,outcome,[2],inactive
same,outcome,[3],inactive
same,outcome,[4],inactive
same,outcome,[5],inactive
same,outcome,[6],inactive
same,outcome,[7],inactive
same,outcome,[8],inactive
same,outcome,[9],inactive
same,outcome,[10],inactive
same,outcome,[11],inactive
same,outcome,[12],inactive
same,outcome,[13],inactive
same,outcome,[14],inactive
same,outcome,[15],inactive
same,outcome,[16],inactive
COc1ccc(C(CNC(=O)Cc2ccc(Cl)c(Cl)c2)N(C)C)cc1 (stereo not drawn),activation,[1],120% (active)
same,activation,[2],95% (active)
same,outcome,[3],inactive
same,outcome,[4],inactive
same,outcome,[5],inactive
same,outcome,[6],inactive
same,outcome,[7],inactive
same,outcome,[8],inactive
same,outcome,[9],inactive
same,activation,[10],40.5% (active)
same,outcome,[11],inactive
same,outcome,[12],inactive
same,outcome,[13],inactive
same,outcome,[14],inactive
same,outcome,[15],inactive
same,outcome,[16],inactive
CC1=CC(=Cc2sc3ccccc3[n+]2C)C=C(C)O1,inhibition,[17],73% (active)
COc1ccc2c(c1O)C13CCN(C)C(C2)C1CCC(=O)C3 (stereo not drawn),activation,[1],82% (active)
same,activation,[2],96% (active)
same,outcome,[3],inactive
same,outcome,[4],inactive
same,outcome,[5],inactive
same,outcome,[6],inactive
same,outcome,[7],inactive
same,outcome,[8],inactive
same,outcome,[9],inactive [setting not given]
same,activation,[10],27.5% (active)
same,outcome,[11],inactive [setting not given]
same,outcome,[12],inactive
same,outcome,[13],inactive [setting not given]
same,outcome,[14],inactive [setting not given]
same,outcome,[15],inactive
same,outcome,[16],inactive [setting not given]
c1ccc2sc(N3CCNCC3)nc2c1,activation,[1],97% (active)
same,activation,[2],78% (active)
same,outcome,[3],inactive
same,outcome,[4],inactive
same,outcome,[5],inactive
same,outcome,[6],inactive
same,outcome,[7],inactive
same,outcome,[8],inactive
same,outcome,[9],inactive
same,activation,[10],29.5% (active)
same,outcome,[11],inactive
same,activation,[12],51.8% (active)
same,outcome,[13],inactive
same,outcome,[14],inactive
same,outcome,[15],inactive
same,outcome,[16],inactive
O=C(CCCc1ccccc1)NCCc1cnc[nH]1,activation,[1],137% (active)
same,outcome,[2],inactive
same,outcome,[3],inactive
same,outcome,[4],inactive
same,outcome,[5],inactive
same,outcome,[6],inactive
same,outcome,[7],inactive
same,outcome,[8],inactive
same,outcome,[9],inactive
same,outcome,[10],inactive
same,outcome,[11],inactive
same,activation,[12],35.3% (active)
same,outcome,[13],inactive
same,outcome,[14],inactive
same,outcome,[15],inactive
same,outcome,[16],inactive
COc1ccc(CNCCc2ccc3c(c2)OCO3)cc1Br,activation,[1],141% (active)
same,outcome,[2],inactive
same,outcome,[3],inactive
same,outcome,[4],inactive
same,outcome,[5],inactive
same,outcome,[6],inactive
same,outcome,[7],inactive
same,outcome,[8],inactive
same,outcome,[9],inactive [setting not given]
same,activation,[10],47.5% (active)
same,outcome,[11],inactive [setting not given]
same,activation,[12],27.3% (active)
same,outcome,[13],inactive [setting not given]
same,outcome,[14],inactive [setting not given]
same,outcome,[15],inactive
same,outcome,[16],inactive [setting not given]
